Compound activity from PubChem.
In the library only some 6.8% were active in any assay of this set; here they are far more common.
T cruzi growth: inhibitors of T. cruzi proliferation. T. cruzi beta-gal in NIH3T3, GalScreen luminescence, 90 h. inhibition, % at 8.34 µM. 77,000 tested, 5.9% active;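 active = mean inhibition above about 93%, with at least 55% of replicates each passing it, limit read from the data, passing the limit was not always enough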
C diff growth: C. difficile growth inhibition. Clostridium difficile clinical isolate growth, OD600, 24 h; stronger effect = lower value. growth activity, negative = inhibition, % at 16 µg/mL (by protocol). 86,000 tested, 0.25% active;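 active = mean growth activity at or below -80% and every replicate also at or below -80%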;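 note: 0% = DMSO wells and -100% = levofloxacin 16 µg/mL wells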
Pf Dd2 growth: P. falciparum Dd2 growth inhibition | SYBR Green, 72 h; stronger effect = lower value | activity change, % at 10 µM | 94,000 tested, 2.3% active; in the data active = activity change below about -80%
* marks the source's active call; other numbers are inactive results; ? = inconclusive; nt = no result shown; ! = a repeat was not active.

SMILES	T cruzi growth	C diff growth	Pf Dd2 growth
COc1cccc(S(=O)(=O)Nc2ccc3c(c2)[C@H]2C[C@H](CC(=O)NCCc4ccccc4)O[C@H](CO)[C@H]2O3)c1	26	nt	-13
COc1ccc(S(=O)(=O)N(C)C[C@H]2OCc3ccccc3-c3c(n(C)c4ccccc34)C(=O)N([C@@H](C)CO)C[C@H]2C)cc1	83	nt	-83*
O=S(=O)(NCC[C@@H]1CC[C@@H](NS(=O)(=O)c2ccccc2Cl)[C@H](CO)O1)c1ccc(Cl)cc1	29	nt	-25
CCNC(=O)C[C@H]1CC[C@@H]2[C@H](COC[C@@H](O)CN2C(=O)Nc2ccc(C(F)(F)F)cc2)O1	-31	62	8
CCCN(C)C[C@@H]1OCCCC[C@H](C)Oc2ccc(NC(=O)Nc3ccc4c(c3)OCO4)cc2C(=O)N([C@H](C)CO)C[C@@H]1C	50	12	-88*
CCCNC(=O)N(C)C[C@@H]1Oc2cc(-c3ccc(C)cc3)ccc2S(=O)(=O)N([C@@H](C)CO)C[C@@H]1C	-1	7	-19
O=C(CC1CC1)N1CC(=O)N2[C@H](CO)[C@@H](c3ccc(-c4cccnc4)cc3)[C@H]2C1	nt	-10	13
COc1ccc(NC(=O)N2CCCCN3[C@H](CO)[C@@H](c4ccc(-c5ccccc5C)cc4)[C@@H]3C2)cc1	51	29	-31
COc1ccccc1NC(=O)N(C)C[C@@H]1OCc2ccccc2-c2ccccc2C(=O)N([C@H](C)CO)C[C@H]1C	52	-6	38
C[C@@H]1CN([C@H](C)CO)C(=O)c2cccc(NS(=O)(=O)c3ccccc3)c2O[C@H]1CN(C)Cc1ccc(-c2ccccc2)cc1	-87	nt	-91*
COc1ccc(NC(=O)Nc2ccc3c(c2)C(=O)N([C@@H](C)CO)C[C@H](C)[C@H](CN(C)S(=O)(=O)c2ccc(C)cc2)OCCCC[C@@H](C)O3)cc1	39	nt	-86*
CC(C)CC#Cc1cnc2c(c1)C(=O)N([C@H](C)CO)C[C@@H](C)[C@@H](CN(C)C(=O)c1cnccn1)O2	9	-5	7
Cc1ccc(S(=O)(=O)N(C)C[C@H]2OCCCC[C@@H](C)Oc3ccc(NC(=O)C4CCCCC4)cc3C(=O)N([C@H](C)CO)C[C@H]2C)cc1	47	-1	-71
Cc1ccc(S(=O)(=O)N2C[C@H](O)COC[C@@H]3O[C@H](CC(=O)NCc4ccc(Cl)c(Cl)c4)CC[C@H]32)cc1	88	nt	-29
COc1cccc(S(=O)(=O)Nc2ccc3c(c2)[C@@H]2C[C@@H](CC(=O)NCc4ccc(Cl)cc4)O[C@@H](CO)[C@@H]2O3)c1	78	-1	-40
COc1cccc(-c2ccc3c(c2)[C@@H]2[C@@H](CCN2C(=O)Nc2ccccc2OC)[C@@H](CO)N3C)c1	85	-97*	-34
CC(C)NC(=O)N[C@H]1CC[C@H](CCn2cc(-c3ccccc3)nn2)O[C@@H]1CO	-16	6	-5
COc1ccc(-c2ccccc2[C@H]2[C@@H](C#N)N(C(=O)NC3CCCCC3)[C@H]2CO)cc1	nt	8	-90*
CN1c2ccc(Br)cc2[C@@H]2[C@@H](CCN2S(=O)(=O)c2ccc(F)cc2)[C@H]1CO	47	-1	26
Cc1ccc(S(=O)(=O)N2C[C@@H]3N[C@H](C2)C3c2ccc(/C=C/c3ccccc3)cc2)cc1 (stereo partly specified)	nt	-95*!	-29
COc1ccc2c3c([nH]c2c1)[C@@H](CO)N(Cc1ccccc1)CC31CCN(C(=O)c2cccnc2)CC1	nt	1	-90*
CO[C@@H]1CC[C@@H]2CCOc3ccc(C#N)cc3C(=O)N(C)CCCC(=O)N(C)C[C@H]1O2	0	9	nt
COc1ccc(NC(=O)N(C)C[C@H]2OCCCC[C@H](C)Oc3ccc(NC(=O)Nc4ccc(C(F)(F)F)cc4)cc3C(=O)N([C@H](C)CO)C[C@@H]2C)cc1	?	-1	-4
COc1ccc(CN2CC3(CCN(S(=O)(=O)c4ccc(C)cc4)CC3)c3c([nH]c4cc(OC)ccc34)[C@H]2CO)cc1	nt	30	-86*
CN(C)C(=O)c1ccc(-c2ccc3c(c2)[C@H]2[C@H](CCN2C(=O)Cc2ccccn2)[C@H](CO)N3C)cc1	90	-6	-30
O=C(NCC[C@@H]1CC[C@@H](NS(=O)(=O)c2cccc(F)c2)[C@H](CO)O1)C1CCC1	nt	0	-9
CC=Cc1ccc2n(c1=O)C[C@@H]1[C@@H](CO)[C@H](C(=O)NCCc3ccncc3)N[C@H]21 (mixture of isomers)	28	-1	16
